Measurements as given in ChEMBL document CHEMBL3988442, “University of Dundee, Small-Polar-MMV Screening Library” (2021).
For some assays here: Entries with a potency or affinity are not part of this list.

Tests used:
Set-up in all cases: scale not given: direction of the effect not stated beside the values
[1] = target: Protein translocase subunit SecA (Escherichia coli (strain K12)) (UniProt P10408); test: Assay to Identify E. coli SecA ATPase Inhibitors; assay type: functional; conditions: 30 µM
[2] = target: T1, Ubiquitin-activating enzyme e1, putative (Leishmania donovani (strain BPK282A1)) (UniProt E9BSI1); test: Leishmania donovani Ubiquitin Activating Enzyme (LdE1); assay type: functional; conditions: 30 µM
T1 sequence (whole entry): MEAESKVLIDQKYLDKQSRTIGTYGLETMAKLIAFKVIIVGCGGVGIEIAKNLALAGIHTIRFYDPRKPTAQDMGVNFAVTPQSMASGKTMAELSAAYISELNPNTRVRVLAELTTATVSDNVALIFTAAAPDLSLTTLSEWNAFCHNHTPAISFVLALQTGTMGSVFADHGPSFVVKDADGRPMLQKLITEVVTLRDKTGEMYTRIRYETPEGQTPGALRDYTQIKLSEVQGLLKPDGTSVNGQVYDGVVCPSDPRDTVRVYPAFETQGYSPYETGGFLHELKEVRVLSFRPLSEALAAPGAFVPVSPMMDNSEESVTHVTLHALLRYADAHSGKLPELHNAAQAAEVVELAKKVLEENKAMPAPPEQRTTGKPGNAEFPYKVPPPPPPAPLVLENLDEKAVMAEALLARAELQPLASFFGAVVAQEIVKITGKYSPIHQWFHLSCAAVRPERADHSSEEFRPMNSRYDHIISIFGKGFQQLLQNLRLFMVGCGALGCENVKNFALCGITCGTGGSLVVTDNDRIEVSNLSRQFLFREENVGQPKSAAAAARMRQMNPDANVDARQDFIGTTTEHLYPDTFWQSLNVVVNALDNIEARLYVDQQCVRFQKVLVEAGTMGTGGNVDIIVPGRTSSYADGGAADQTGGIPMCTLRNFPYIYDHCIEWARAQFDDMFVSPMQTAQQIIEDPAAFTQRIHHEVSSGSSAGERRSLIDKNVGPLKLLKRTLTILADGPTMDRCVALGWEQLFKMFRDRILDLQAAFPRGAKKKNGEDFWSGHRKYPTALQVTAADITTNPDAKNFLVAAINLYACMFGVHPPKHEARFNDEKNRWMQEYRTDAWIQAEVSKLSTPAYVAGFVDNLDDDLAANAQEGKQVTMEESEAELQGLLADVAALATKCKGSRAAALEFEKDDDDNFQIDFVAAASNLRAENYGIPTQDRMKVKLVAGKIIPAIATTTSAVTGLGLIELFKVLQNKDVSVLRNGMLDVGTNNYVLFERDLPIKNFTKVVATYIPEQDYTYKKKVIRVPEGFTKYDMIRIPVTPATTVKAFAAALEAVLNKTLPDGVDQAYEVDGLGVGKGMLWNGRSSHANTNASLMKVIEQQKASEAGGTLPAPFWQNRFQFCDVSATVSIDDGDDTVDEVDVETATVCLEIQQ

[3] = target: AMP-activated protein kinase, AMPK (Homo sapiens) (UniProt P54646+O43741+P54619+Q9UGJ0+Q9Y478+Q13131+Q9UGI9); test: AMP-dependent Kinase enzyme assay. An in vitro enzyme assay that detects ADP turnover that is directly proportional to AMPK activity. This uses naive AMPK that is activated during the assay with MK-8722; assay type: functional; conditions: 30 µM
[4] = target: Sialic acid-binding Ig-like lectin 9 (Homo sapiens) (UniProt Q9Y336); test: Hs-Siglec9 ALPHAscreen SOP 20170721; conditions: 10 µM
Trypanosoma cruzi = test: Trypanosoma cruzi phosphomannomutase and mannose-1-phosphate guanylyltransferase assay; assay type: functional; conditions: 10 µM
[5] = target: T2, Arginase-2, mitochondrial (Homo sapiens) (UniProt P78540); test: in vitro enzyme assay to detect the production of urea directly proportional to the activity of Arginase II; assay type: functional; conditions: 33.3 µM; further: in the data most compounds retested in dose-response had high values
T2 sequence (whole entry): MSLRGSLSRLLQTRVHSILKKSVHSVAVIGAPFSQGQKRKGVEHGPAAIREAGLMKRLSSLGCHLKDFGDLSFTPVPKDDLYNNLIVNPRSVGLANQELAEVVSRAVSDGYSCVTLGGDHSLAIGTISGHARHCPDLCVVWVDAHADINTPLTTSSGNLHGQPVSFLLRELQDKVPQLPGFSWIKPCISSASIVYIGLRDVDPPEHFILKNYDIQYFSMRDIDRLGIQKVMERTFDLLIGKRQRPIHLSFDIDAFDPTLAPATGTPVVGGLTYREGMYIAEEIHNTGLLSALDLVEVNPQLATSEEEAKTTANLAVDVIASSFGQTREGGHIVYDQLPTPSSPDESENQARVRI

[6] = target: T3, Proteasome subunit beta (Trypanosoma cruzi) (UniProt O96673); test: Trypanosoma cruzi proteasome chymotrypsin-like activity (TcProtChymo) assay.; further: in the data most compounds retested in dose-response had high values; assay type: functional; conditions: 9.37 µM
T3 sequence (whole entry): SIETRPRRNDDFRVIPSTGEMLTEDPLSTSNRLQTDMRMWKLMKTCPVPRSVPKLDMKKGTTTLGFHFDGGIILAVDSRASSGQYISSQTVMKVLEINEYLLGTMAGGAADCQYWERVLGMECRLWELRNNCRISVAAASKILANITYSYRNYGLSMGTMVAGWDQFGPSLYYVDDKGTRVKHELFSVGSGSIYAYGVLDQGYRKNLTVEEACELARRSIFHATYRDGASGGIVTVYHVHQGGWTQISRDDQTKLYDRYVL

Homo sapiens = species on record: Homo sapiens; test: To identify inhibition of the IFN signalling (Jak-Stat) pathway via expression of an eGFP reporter gene under the control of an IFN-stimulated response element (ISRE) containing MxA promoter.; assay type: functional; conditions: 30 µM
[7] = target: T4, Tyrosyl-tRNA synthetase, putative (Trypanosoma cruzi (strain CL Brener)) (UniProt Q4DSP6); test: Trypanosoma cruzi tyrosyl tRNA synthetase (TcYRS) _High Tyrosine SOP; assay type: functional; conditions: 30 µM; further: in the data most compounds retested in dose-response had high values
T4 sequence (whole entry): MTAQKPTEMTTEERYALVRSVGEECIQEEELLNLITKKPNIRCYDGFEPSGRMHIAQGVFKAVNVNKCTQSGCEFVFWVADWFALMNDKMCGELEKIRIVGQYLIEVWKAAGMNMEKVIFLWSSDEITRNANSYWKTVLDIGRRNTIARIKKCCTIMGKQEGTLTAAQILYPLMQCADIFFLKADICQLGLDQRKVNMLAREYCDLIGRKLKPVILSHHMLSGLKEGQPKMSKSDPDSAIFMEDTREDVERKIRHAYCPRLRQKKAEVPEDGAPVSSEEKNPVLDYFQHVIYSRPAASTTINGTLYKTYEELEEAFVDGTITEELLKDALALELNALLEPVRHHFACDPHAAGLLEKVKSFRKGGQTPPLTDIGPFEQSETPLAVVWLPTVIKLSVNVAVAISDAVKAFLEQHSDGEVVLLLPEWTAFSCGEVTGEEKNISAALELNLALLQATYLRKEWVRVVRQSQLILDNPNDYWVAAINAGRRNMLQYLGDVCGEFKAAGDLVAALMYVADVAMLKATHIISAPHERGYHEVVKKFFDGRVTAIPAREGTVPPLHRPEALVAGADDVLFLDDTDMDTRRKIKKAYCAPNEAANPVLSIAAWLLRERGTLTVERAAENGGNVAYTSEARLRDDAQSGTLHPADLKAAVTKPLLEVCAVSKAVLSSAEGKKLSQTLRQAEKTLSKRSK

[8] = target: T4, Tyrosyl-tRNA synthetase, putative (Trypanosoma cruzi (strain CL Brener)); test: Trypanosoma cruzi tyrosyl tRNA synthetase (TcYRS) SOP; assay type: functional; conditions: 30 µM
[9] = target: Chromo domain-containing protein 1 (Saccharomyces cerevisiae (strain ATCC 204508 / S288c) (Baker's yeast)) (UniProt P32657); test: ScCHD-1 Enzyme Inhibition Assay; assay type: functional; conditions: 30 µM; further: in the data most compounds retested in dose-response had high values
Chromo domain-containing protein 1 (Saccharomyces cerevisiae (strain ATCC 204508 / S288c) (Baker's yeast)), sequence (P32657 whole entry, the tested form may be a part): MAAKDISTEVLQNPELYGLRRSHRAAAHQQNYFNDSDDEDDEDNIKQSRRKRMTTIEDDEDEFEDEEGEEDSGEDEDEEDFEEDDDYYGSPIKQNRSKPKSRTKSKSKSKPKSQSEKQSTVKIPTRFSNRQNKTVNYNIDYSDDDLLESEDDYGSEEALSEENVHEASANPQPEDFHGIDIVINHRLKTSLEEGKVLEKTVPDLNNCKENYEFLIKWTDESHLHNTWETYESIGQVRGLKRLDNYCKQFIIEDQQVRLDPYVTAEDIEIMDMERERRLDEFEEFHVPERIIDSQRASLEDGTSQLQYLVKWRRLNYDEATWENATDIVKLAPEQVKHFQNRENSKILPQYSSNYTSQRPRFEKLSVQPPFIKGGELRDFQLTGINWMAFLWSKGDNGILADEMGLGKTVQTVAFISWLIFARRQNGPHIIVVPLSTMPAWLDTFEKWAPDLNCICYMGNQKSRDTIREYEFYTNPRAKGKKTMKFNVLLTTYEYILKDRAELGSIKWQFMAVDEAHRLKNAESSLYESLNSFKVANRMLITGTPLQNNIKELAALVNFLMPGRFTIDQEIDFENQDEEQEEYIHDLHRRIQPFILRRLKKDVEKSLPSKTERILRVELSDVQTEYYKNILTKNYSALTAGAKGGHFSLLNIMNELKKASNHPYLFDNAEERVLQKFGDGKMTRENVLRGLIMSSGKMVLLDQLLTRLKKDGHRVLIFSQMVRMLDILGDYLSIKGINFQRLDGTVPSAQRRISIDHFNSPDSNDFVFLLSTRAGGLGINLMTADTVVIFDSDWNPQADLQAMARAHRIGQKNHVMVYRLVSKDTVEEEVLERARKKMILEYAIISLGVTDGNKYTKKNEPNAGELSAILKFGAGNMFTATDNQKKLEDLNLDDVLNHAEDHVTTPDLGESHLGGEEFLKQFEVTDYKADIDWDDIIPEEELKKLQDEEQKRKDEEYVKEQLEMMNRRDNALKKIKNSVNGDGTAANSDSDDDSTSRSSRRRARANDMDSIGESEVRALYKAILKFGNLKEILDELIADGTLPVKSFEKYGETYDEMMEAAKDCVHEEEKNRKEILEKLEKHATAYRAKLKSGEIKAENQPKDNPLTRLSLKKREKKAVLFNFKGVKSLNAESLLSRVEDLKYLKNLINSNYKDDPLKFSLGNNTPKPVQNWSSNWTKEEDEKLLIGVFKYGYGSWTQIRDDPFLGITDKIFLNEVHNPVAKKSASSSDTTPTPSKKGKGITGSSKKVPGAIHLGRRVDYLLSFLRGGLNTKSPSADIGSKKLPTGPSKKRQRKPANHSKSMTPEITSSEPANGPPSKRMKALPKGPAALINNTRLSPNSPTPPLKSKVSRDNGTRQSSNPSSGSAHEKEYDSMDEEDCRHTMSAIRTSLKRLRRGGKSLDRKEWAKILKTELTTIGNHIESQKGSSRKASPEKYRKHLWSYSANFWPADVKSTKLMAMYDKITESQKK

Sialic acid-binding Ig-like lectin 9 (Homo sapiens), sequence (Q9Y336 whole entry): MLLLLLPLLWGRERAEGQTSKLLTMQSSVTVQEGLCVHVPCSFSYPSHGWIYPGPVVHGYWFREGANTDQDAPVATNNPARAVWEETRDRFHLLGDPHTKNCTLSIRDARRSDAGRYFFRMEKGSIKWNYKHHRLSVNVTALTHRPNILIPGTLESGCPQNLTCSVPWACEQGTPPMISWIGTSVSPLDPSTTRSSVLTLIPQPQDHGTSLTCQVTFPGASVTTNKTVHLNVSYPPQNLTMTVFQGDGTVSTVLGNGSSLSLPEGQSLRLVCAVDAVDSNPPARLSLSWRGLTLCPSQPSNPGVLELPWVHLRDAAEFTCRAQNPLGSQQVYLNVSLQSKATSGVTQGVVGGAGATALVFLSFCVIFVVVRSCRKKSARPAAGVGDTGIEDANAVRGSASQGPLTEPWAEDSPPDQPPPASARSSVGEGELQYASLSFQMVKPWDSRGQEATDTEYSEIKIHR
Protein translocase subunit SecA (Escherichia coli (strain K12)), sequence (P10408 whole entry): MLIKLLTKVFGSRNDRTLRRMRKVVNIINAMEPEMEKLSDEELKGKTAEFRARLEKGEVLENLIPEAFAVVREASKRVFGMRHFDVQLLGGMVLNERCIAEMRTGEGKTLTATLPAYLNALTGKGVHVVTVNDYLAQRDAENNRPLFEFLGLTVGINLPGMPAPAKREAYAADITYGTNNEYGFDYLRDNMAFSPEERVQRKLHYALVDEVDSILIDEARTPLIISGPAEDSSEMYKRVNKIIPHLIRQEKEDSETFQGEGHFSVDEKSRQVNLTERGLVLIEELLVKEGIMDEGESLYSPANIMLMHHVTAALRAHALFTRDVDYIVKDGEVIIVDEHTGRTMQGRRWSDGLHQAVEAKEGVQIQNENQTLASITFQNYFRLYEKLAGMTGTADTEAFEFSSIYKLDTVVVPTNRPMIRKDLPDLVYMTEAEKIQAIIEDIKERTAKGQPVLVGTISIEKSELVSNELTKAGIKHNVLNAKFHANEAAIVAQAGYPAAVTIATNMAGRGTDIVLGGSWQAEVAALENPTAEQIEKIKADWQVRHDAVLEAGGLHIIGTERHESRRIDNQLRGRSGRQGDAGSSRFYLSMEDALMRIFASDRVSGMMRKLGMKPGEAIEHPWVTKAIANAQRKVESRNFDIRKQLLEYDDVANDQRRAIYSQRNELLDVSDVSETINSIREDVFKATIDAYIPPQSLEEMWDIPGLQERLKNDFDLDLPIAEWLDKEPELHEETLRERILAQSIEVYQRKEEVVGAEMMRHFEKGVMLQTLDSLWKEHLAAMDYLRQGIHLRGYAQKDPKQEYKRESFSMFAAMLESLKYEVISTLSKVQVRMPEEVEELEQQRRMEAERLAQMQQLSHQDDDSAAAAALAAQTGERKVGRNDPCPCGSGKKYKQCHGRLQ

| SMILES | Percent Effect [1] | Percent Effect [2] | Percent Effect [3] | Percent Effect [4] | Percent Effect (Trypanosoma cruzi) | Percent Effect [5] | Percent Effect [6] | Percent Effect (Homo sapiens) | Percent Effect [7] | Percent Effect [8] | Percent Effect [9] |
| --- | --- | --- | --- | --- | --- | --- | --- | --- | --- | --- | --- |
| CC(C)c1noc(CN2CCN(C(=O)c3ccccc3F)CC2)n1 | -4.33% | 13.5% | -4.45% | 3.5% | -2.32% | -3.88% | 6.82% | 23.6% | 7.92% | 18.3% | 0.419% |
| CC(=O)N1CCN(C(=O)CCOc2ccc(C(C)C)cc2)CC1 | -2.33% | 7.89% | 5.03% | 10.9% | -2.26% | 2.3% | 14.4% | 0.908% | 5.39% | 4.88% | -1.04% |
| CC1CCCN(Cc2csc(-c3ncccn3)n2)CC1 (configuration not stated) | -3.33% | -16.2% | -12.5% | 18.6% | 8.26% | -1.66% | 20.5% | 29.2% | 13.9% | 15.8% | 2.62% |
| CCn1cc(CN(C)S(=O)(=O)c2cc(Cl)ccc2Cl)cn1 | -0.942% | 14.7% | -0.125% | -2.27% | -6.09% | -8.98% | 15.9% | 2.3% | 0% | 7.69% | -9.05% |
| COc1ccc(OCC(=O)NC(C)c2ccccc2)c(C(=O)O)c1 (configuration not stated) | -7.92% | 0% | -0.906% | 3.42% | -4.4% | -0.744% | 6.78% | -2.11% | -1.07% | -1.24% | -2.92% |
| O=C(NCCNc1ncccn1)Nc1cc(C(F)(F)F)c[nH]c1=O | -4.49% | 8.11% | 2.74% | 1.17% | 1.02% | -2.4% | 0.539% | 8.76% | 6.93% | 15.8% | -3.38% |
| Cc1nc2c(c(C)c1CC(=O)Nc1cccc(C#N)c1)c(=O)[nH]n2C | -5.36% | 7.79% | 0.36% | -4.8% | -4.8% | -1.9% | 10.8% | 16.6% | 2.86% | 2.35% | -19.9% |
| c1csc(CN2CCO[C@H]3[C@H](OCCN4CCCC4)CC[C@@H]32)n1 | -4.05% | 7.79% | 0.971% | 16% | -0.885% | -57.9% | 8.15% | 10.2% | 2.15% | 11.1% | -0.273% |
| CCc1nccn1C1CCCN(C(=O)c2cn3c(C)cccc3n2)C1 (configuration not stated) | -5.71% | 10.5% | -0.577% | 8.35% | 3.6% | -9.47% | 6.04% | -0.411% | 3.19% | 15.6% | -1.12% |
| CC(C)(C)c1nc(CN(Cc2cccs2)C2CCS(=O)(=O)C2)no1 (configuration not stated) | -1.36% | 21.1% | -5.34% | -2% | 4.76% | 1.44% | 5.67% | 26.2% | 6.4% | 25.9% | -8.43% |
| CCC(=O)N1CCCC(c2cc(Nc3ncccn3)nc(C)n2)C1 (configuration not stated) | -3.27% | 1.35% | 13.2% | -0.199% | -1.58% | -5.8% | 10.6% | -1.71% | 6.45% | 11.7% | -6.06% |
| COc1ncccc1NC(=O)NCC1CCS(=O)(=O)C1 (configuration not stated) | -2.59% | 20.8% | -3.16% | 6.78% | -0.936% | -3.92% | 4.22% | -12.2% | 5.83% | 12.2% | -8.21% |
| CC(C)CN1C[C@H]2CCN(c3ncccn3)CC[C@H]2S1(=O)=O | -1.59% | 20.8% | -1.01% | 12.2% | 6.39% | -15.2% | 15% | -0.732% | 6.45% | 13.6% | 118% |
| Cn1ccnc1CNC(=O)N1CCCC(Cc2nccn2C)C1 (configuration not stated) | -8.83% | -2.7% | 9.59% | -1.15% | -3.71% | -0.833% | 2.28% | -4.83% | 10.9% | 1.22% | 1.72% |
| Cc1cc(N2CCN(Cc3nccn3C)CC2)cc(C)n1 | -3.69% | 1.39% | -5.16% | -5.41% | -5.93% | -0.883% | 12.1% | -10.6% | 0% | -2.56% | -1.23% |
| C=Cc1ccc(C(=O)N2CCCC(Nc3ccc(F)cc3)C2)cc1 (configuration not stated) | -3.33% | 8.11% | 2.02% | 27.7% | 7.72% | 0.952% | 3.97% | 2.82% | 2.65% | 19.5% | -11.2% |
| CC(C)NC(=O)N1CC[C@@H]2CN(Cc3ccccc3)S(=O)(=O)[C@@H]2CC1 | -7.87% | -13.5% | 131% | -3.29% | -6.16% | 0.319% | 6.09% | 29.7% | -5.41% | -5.13% | -1.09% |
| O=C(c1cscn1)N1C[C@H]2CCCC(OCc3cccnc3)[C@H]2C1 (some centres not stated) | -5.26% | 5.33% | -2.55% | 2.64% | -0.193% | -37.5% | 9.06% | -6.53% | 1.04% | 12.5% | -5% |
| CCOc1ncccc1NC(=O)N1CCCCCC1 | -4.07% | 5.41% | 0.669% | 8.62% | -0.836% | -1.29% | 0.179% | 13.2% | 2.97% | 6.1% | 1.09% |
| Cc1cccc(OCCC(=O)N(C)CCNS(C)(=O)=O)c1C | -2.9% | 5.26% | 8.08% | 6.9% | -4.58% | -2.37% | 7.96% | 3.29% | 2.13% | 13% | -5.08% |
| O=C(Cc1ccccn1)N1CCc2nc(-c3cnccn3)nc(O)c2C1 | -2.77% | 12.2% | 8.84% | -3.28% | 0.593% | 3.48% | 12.6% | 9.22% | 4.3% | 9.09% | -9.74% |
| COc1ccccc1OCCN1CCC(N2CCNC2=O)CC1 | -6.27% | 5.41% | 1.68% | 3.47% | -5.66% | 3.51% | 12% | 18.9% | -3.96% | -13.4% | 0.174% |
